Holding throughout (test): NCI-60 one-dose screen, 48 h (100 = growth as untreated, 0 = no growth, -100 = all killed)
Holding throughout (conditions): 10 µM unless noted

Assay [1] has as its system NCI-H23 lung.
For assay [2], the system named is NCI-H226 lung.
Assay [3] concerns NCI-H322M lung.
Assay [4] deals with HOP-62 NSCLC.
In assay [5] the test system is NCI-H460 lung.
The test system of assay [6] is HOP-92 NSCLC.
Assay [7] relates to NCI-H522 lung.
The test system of assay [8] is A549/ATCC NSCLC.
For assay [9], the system named is 786-0 renal.
Assay [10] deals with COLO 205 colon.

This is part of a sample that, as a whole, favours compounds with a hit. Of some 83,000 tested, about 20% had one in any assay.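 Interpretation: 100, growth as untreated; towards 0, rising growth inhibition; 0, no net growth; 0 to -100, cell death. Compounds scoring below 10 were considered active.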 Values without a mark were called inactive. The source made the active and inactive calls.

Consider twelve compounds from PubChem BioAssay (NCI).

Regarding `Cc1ccc(Nc2ncnc3c2c(C)nn3-c2ccc([N+](=O)[O-])cc2)cc1`, the growth in assay [1] was 77.3%; in assay [2] it was 8.18% (active); in assay [3], 88.5%; in assay [4] it was 60.3%; in [5] it was 30.7%; in [6], 111%. Also, the growth in assay [7] is 74.8%; in assay [8] it was 45.1%; in assay [9] it was 86.9%; in assay [10], 72.2%.
As to `COc1cc(/C=N/n2cnc3oc(-c4ccccc4)cc3c2=N)cc(CN2CCN(C)CC2)c1O`, the growth is 104% in assay [1]; 87.3% in [2]; 108% in assay [3]; 88.1% in [4]; 108% in [5]; 74.9% in assay [6]. The growth was 96.9% in assay [7], 94.3% in [8], 62.5% in assay [9] and 80.9% in assay [10].
`CC[C@@](C)(NC(=O)C(C)(C)NC(=O)[C@@H](NC(=O)[C@@H]1CCCN1C(=O)C(C)(C)NC(=O)[C@H](CC(C)C)NC(=O)CNC(=O)C(C)(C)NC(=O)[C@@H](NC(=O)C(C)(C)NC(=O)[C@H](CCC(N)=O)NC(=O)[C@H](C)NC(=O)C(C)(C)NC(=O)[C@H](C)NC(=O)C(C)(C)NC(=O)[C@H](C)NC(=O)C(C)(C)NC(C)=O)C(C)C)C(C)C)C(=O)N[C@@H](CCC(N)=O)C(=O)N[C@@H](CCC(N)=O)C(=O)N[C@H](CO)CC1CCCCC1`: the growth in assay [1] is 16.2% [5 µM]; in assay [2], 47.8% [5 µM]; in [3], 48.8% [5 µM]; in [4], 47.2% [5 µM]; in assay [5], 35.1% [5 µM]; in assay [6] it was -17.2% [5 µM] (active). The growth in assay [7] is 1.56% [5 µM] (active); in [8] it was 47.8% [5 µM]; in assay [9], -14.2% [5 µM] (active); in assay [10] it was -7.42% [5 µM] (active).
Turning to `Cn1cc(-c2nn3c(=O)cc(-c4ccccc4)nc3s2)c2cc(F)ccc21`, the growth is 59.7% in assay [1]; 46.4% in assay [2]; 65.6% in assay [3]; 45% in assay [4]; 15.5% in assay [5]; -3.43% (active) in assay [6]. In addition, the growth is -37.4% (active) in assay [7], 36.7% in assay [8], 82.5% in assay [9] and 44.8% in assay [10].
As for `COc1cc(NC2=C(Cl)C(=O)c3nc(C)ccc3C2=O)cc(OC)c1`, the growth in assay [1] was -55.6% (active); in assay [2], 68.6%; in assay [3], 89.8%; in [4] it was 0.846% (active); in assay [5] it was 2.02% (active); in [6], -12.2% (active). Also, the growth in assay [7] is -80.6% (active); in assay [8] it was 42.4%; in [9], -59.5% (active); in assay [10], -80.5% (active).
Consider `CCN(CC)CCN1C(=O)c2c(c3c4cc(Br)ccc4[nH]c3c3ccc4ccccc4c23)C1=O`, for which the growth in assay [1] was -81.8% (active); in assay [2], 60.8%; in [3], -92.3% (active); in assay [4] it was -66.9% (active); in [5], -65.8% (active); in [6], -65.1% (active). In addition, the growth was -41.9% (active) in assay [7], -80.1% (active) in [8], -85.9% (active) in assay [9] and -3.78% (active) in assay [10].
On to `CC(=O)Nc1ccc(C)c(Nc2cc(-c3ccc(-n4cccn4)cc3)[nH]n2)c1`, for which the growth is 67% in [1]; 57.9% in assay [2]; 83.8% in [3]; 51.7% in [4]; 27.6% in [5]; 113% in assay [6]. The growth is 14.3% in assay [7], 60.2% in [8], 74.9% in [9] and 67.1% in [10].
As to `Cc1cccc(NC(c2cc3cccc4ccc5cccc2c5c43)c2nnnn2C(C)(C)C)c1C` (stereo not given), the growth in assay [1] is 82.2%; in assay [2], 31.9%; in [3], 86.4%; in assay [4], 86.5%; in assay [5], 93.4%; in [6], 90.2%. Also, the growth in assay [7] was 77.3%; in [8], 92.7%; in assay [9] it was 97.6%; in assay [10], 102%.
As to `C=C1C(=O)O[C@@H]2C[C@@H](C)CCC(=O)[C@](C)(OC(C)=O)C[C@H](OC(=O)/C(C)=C\C)[C@@H]12`, the growth in assay [1] was 70.6%; in assay [2], 104%; in [3], 102%; in assay [4] it was 105%; in [5], 97.3%; in assay [6], 80%. The growth in assay [7] is 11.8%; in assay [8], 87.7%; in assay [9], 90.8%; in [10], 28.6%.
Take `O=C(Nc1cc(Cl)cc(Cl)c1)Nc1nc2ccc([N+](=O)[O-])cc2s1`: the growth was -37.7% (active) in assay [1]; -9.83% (active) in [2]; 9.2% (active) in assay [3]; -4.21% (active) in assay [4]; 1.08% (active) in assay [5]; -6.65% (active) in [6]. Further, the growth was 1.99% (active) in [7], 9.1% (active) in [8], 11% in assay [9] and -49.2% (active) in assay [10].
For the compound `CCCCCCCCCC[C@@H](C)[C@@H]1CC(=O)N[C@H]([C@@H](C)O)C(=O)N[C@@H](C)C(=O)N[C@H](C)C(=O)N[C@@H](CCC(N)=O)C(=O)N[C@H](Cc2ccc(O)cc2)C(=O)N[C@@H](C(C)CC)C(=O)O1` (stereo not given in full), the growth was 35.6% in assay [1]; 42.1% in assay [2]; 89.1% in [3]; 73.9% in assay [4]; 63.6% in [5]; 43.3% in [6]. For the same compound, the growth in assay [7] was 36.1%; in assay [8] it was 47.6%; in assay [9] it was 91.8%; in [10] it was 66%.
With `COc1ccc(/C=N/Nc2nc(Nc3ccccc3)nc(Nc3ccc(S(N)(=O)=O)cc3)n2)cc1`, the growth was 70.3% in assay [1]; 73.2% in assay [2]; 84.6% in assay [3]; 80.4% in [4]; 55.2% in assay [5]; 95.7% in assay [6]. Moreover, the growth in assay [7] was 82.5%; in assay [8], 87.1%; in [9] it was 73.7%; in [10] it was 76.9%.
